# Test results as given in the supplement of paper PMC12067926.
# Test system: Pseudomonas 5 (Pseudomonas baetica)
# Experiment: relative growth (AUC of 72 h growth curve relative to DMSO control, dAUC) (ratio); higher = more growth (less inhibition), active = hit call of the paper
# Details: 20 µM;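 active = growth AUC significantly below the DMSO wells by Dunnett test; inactive = the rest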
# In short: (§1)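 Each chemical was tested at 20 µM (1% DMSO) in 96-well plates seeded with a 1:100 dilution of cultures grown to carrying capacity in Luria–Bertani medium. These were isolates from Icelandic stream sediments and Silwood Park soil, as well as whole sediment communities. A plate reader took A600 readings hourly over 72 h, and three biological replicates were averaged. Relative growth (dAUC) is the spline-integrated area under the growth curve relative to the mean of the DMSO controls.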
row,Compound,relative growth
1,Nc1c([N+](=O)[O-])ccc(Oc2ccccc2)c1Cl,1.02 (inactive)
2,C/C(=N\C#N)N(C)Cc1ccc(Cl)nc1,1.03 (inactive)
3,CCC(C)(C)C(=O)OC1=C(c2ccc(Cl)cc2Cl)C(=O)OC12CCCCC2,1.02 (inactive)
4,CC1(C)CON(Cc2ccccc2Cl)C1=O,1.06 (inactive)
5,CC[C@H](C)[C@H]1O[C@]2(C=C[C@@H]1C)C[C@@H]1C[C@@H](C/C=C(\C)[C@@H](O[C@H]3C[C@H](OC)[C@@H](O[C@H]4C[C@H](OC)[C@@H](O)[C@H](C)O4)[C@H](C)O3)[C@@H](C)/C=C/C=C3\CO[C@@H]4[C@H](O)C(C)=C[C@@H](C(=O)O1)[C@]34O)O2.CO[C@H]1C[C@H](O[C@H]2[C@H](C)O[C@@H](O[C@@H]3/C(C)=C/C[C@@H]4C[C@@H](C[C@]5(C=C[C@H](C)[C@@H](C(C)C)O5)O4)OC(=O)[C@@H]4C=C(C)[C@@H](O)[C@H]5OC/C(=C\C=C\[C@@H]3C)[C@]54O)C[C@@H]2OC)O[C@@H](C)[C@@H]1O,1.13 (inactive)
6,CCC(CC)Nc1c([N+](=O)[O-])cc(C)c(C)c1[N+](=O)[O-],1.05 (inactive)
7,Cc1c(COC(=O)[C@@H]2[C@H](/C=C(\Cl)C(F)(F)F)C2(C)C)cccc1-c1ccccc1 (racemic),1.01 (inactive)
8,CS(=O)(=O)c1ccc(C(=O)C2C(=O)CCCC2=O)c([N+](=O)[O-])c1,0.998 (inactive)
9,N#Cc1cc(Br)c(O)c(Br)c1,1.05 (inactive)
10,CNC(=O)CSP(=S)(OC)OC,1.02 (inactive)
11,COP(=S)(OC)SCN1C(=O)c2ccccc2C1=O,1.03 (inactive)
12,OC(Cn1cncn1)(c1ccc(F)cc1)c1ccccc1F (centres undefined),1 (inactive)
13,CN1COCN(Cc2cnc(Cl)s2)/C1=N\[N+](=O)[O-],1.04 (inactive)
14,N#CC(CCc1ccc(Cl)cc1)(Cn1cncn1)c1ccccc1 (centres undefined),0.932 (inactive)
15,CCSC(C)CC1CC(=O)C(/C(CC)=N/OC/C=C/Cl)=C(O)C1 (mixture of isomers),1.05 (inactive)
16,CCCCc1c(C)nc(NCC)nc1OS(=O)(=O)N(C)C,0.981 (inactive)
17,CCCN(CCC)C(=O)SCc1ccccc1,1.06 (inactive)
18,O=C(O)COc1ccc(Cl)cc1Cl,0.997 (inactive)
19,O=C1C2(Cl)C3(Cl)C4(Cl)C(Cl)(Cl)C5(Cl)C3(Cl)C1(Cl)C5(Cl)C24Cl (centres undefined),1.07 (inactive)

row,Compound,relative growth
1,Nc1c(Cl)c(F)nc(OCC(=O)O)c1Cl,0.947 (inactive)
2,Cc1cccc2sc3nncn3c12,1.04 (inactive)
3,O=C(O)CNCP(=O)(O)O,1 (inactive)
4,CCNC(=O)NC(=O)/C(C#N)=N/OC,0.986 (inactive)
5,Cc1cc(C2CC2)nc(Nc2ccccc2)n1,0.991 (inactive)
6,COP(=O)(NC(C)=O)SC (centres undefined),1.02 (inactive)
7,Cc1nnc(-c2ccccc2)c(=O)n1N,0.987 (inactive)
8,Clc1ccc(C(c2ccc(Cl)cc2)C(Cl)(Cl)Cl)cc1,1.05 (inactive)
9,O=C(Nc1ccc(F)cc1F)c1cccnc1Oc1cccc(C(F)(F)F)c1,1.06 (inactive)
10,N#Cc1sc2c(=O)c3ccccc3c(=O)c=2sc1C#N,0.962 (inactive)
11,CC[C@H](C)C1O[C@]2(C=C[C@@H]1C)C[C@@H]1C[C@@H](C/C=C(\C)[C@@H](O[C@H]3C[C@H](OC)[C@@H](O[C@H]4C[C@H](OC)[C@H](NC)[C@H](C)O4)[C@H](C)O3)[C@@H](C)/C=C/C=C3\CO[C@@H]4[C@H](O)C(C)=C[C@@H](C(=O)O1)[C@]34O)O2 (some centres undefined),1.16
12,CNC(=O)Oc1cccc2ccccc12,1.04 (inactive)
13,COP(N)(=O)SC (centres undefined),1.1 (inactive)
14,COC(=O)NC(=S)Nc1ccccc1NC(=S)NC(=O)OC,1.06 (inactive)
15,COP(=O)(OC)OC=C(Cl)Cl,1.01 (inactive)
16,CC(C)N(C(=O)COc1nnc(C(F)(F)F)s1)c1ccc(F)cc1,1.01 (inactive)
17,CCc1cc(C)cc(CC)c1-c1c(OC(=O)C(C)(C)C)n2n(c1=O)CCOCC2,0.951 (inactive)
18,CNC(=O)ON=C(C)SC,1.02 (inactive)

# Test system: Pseudomonas 6 (Pseudomonas sp.)
# Experiment: as above
# Details: 20 µM
# In short: as §1
row,Compound,relative growth
1,Nc1c([N+](=O)[O-])ccc(Oc2ccccc2)c1Cl,1.15 (inactive)
2,C/C(=N\C#N)N(C)Cc1ccc(Cl)nc1,0.981 (inactive)
3,CCC(C)(C)C(=O)OC1=C(c2ccc(Cl)cc2Cl)C(=O)OC12CCCCC2,1.06 (inactive)
4,CC1(C)CON(Cc2ccccc2Cl)C1=O,1.13 (inactive)
5,CC[C@H](C)[C@H]1O[C@]2(C=C[C@@H]1C)C[C@@H]1C[C@@H](C/C=C(\C)[C@@H](O[C@H]3C[C@H](OC)[C@@H](O[C@H]4C[C@H](OC)[C@@H](O)[C@H](C)O4)[C@H](C)O3)[C@@H](C)/C=C/C=C3\CO[C@@H]4[C@H](O)C(C)=C[C@@H](C(=O)O1)[C@]34O)O2.CO[C@H]1C[C@H](O[C@H]2[C@H](C)O[C@@H](O[C@@H]3/C(C)=C/C[C@@H]4C[C@@H](C[C@]5(C=C[C@H](C)[C@@H](C(C)C)O5)O4)OC(=O)[C@@H]4C=C(C)[C@@H](O)[C@H]5OC/C(=C\C=C\[C@@H]3C)[C@]54O)C[C@@H]2OC)O[C@@H](C)[C@@H]1O,1.04 (inactive)
6,CCC(CC)Nc1c([N+](=O)[O-])cc(C)c(C)c1[N+](=O)[O-],1.04 (inactive)
7,Cc1c(COC(=O)[C@@H]2[C@H](/C=C(\Cl)C(F)(F)F)C2(C)C)cccc1-c1ccccc1 (racemic),0.949 (inactive)
8,CS(=O)(=O)c1ccc(C(=O)C2C(=O)CCCC2=O)c([N+](=O)[O-])c1,0.96 (inactive)
9,N#Cc1cc(Br)c(O)c(Br)c1,1.12 (inactive)
10,CNC(=O)CSP(=S)(OC)OC,1.19 (inactive)
11,COP(=S)(OC)SCN1C(=O)c2ccccc2C1=O,1.12 (inactive)
12,OC(Cn1cncn1)(c1ccc(F)cc1)c1ccccc1F (centres undefined),0.961 (inactive)
13,CN1COCN(Cc2cnc(Cl)s2)/C1=N\[N+](=O)[O-],1.1 (inactive)
14,N#CC(CCc1ccc(Cl)cc1)(Cn1cncn1)c1ccccc1 (centres undefined),0.909 (inactive)
15,CCSC(C)CC1CC(=O)C(/C(CC)=N/OC/C=C/Cl)=C(O)C1 (mixture of isomers),1.14 (inactive)
16,CCCCc1c(C)nc(NCC)nc1OS(=O)(=O)N(C)C,1 (inactive)
17,CCCN(CCC)C(=O)SCc1ccccc1,1.13 (inactive)
18,O=C(O)COc1ccc(Cl)cc1Cl,1.07 (inactive)
19,O=C1C2(Cl)C3(Cl)C4(Cl)C(Cl)(Cl)C5(Cl)C3(Cl)C1(Cl)C5(Cl)C24Cl (centres undefined),1.14 (inactive)

row,Compound,relative growth
1,Nc1c(Cl)c(F)nc(OCC(=O)O)c1Cl,0.889 (inactive)
2,Cc1cccc2sc3nncn3c12,1.1 (inactive)
3,O=C(O)CNCP(=O)(O)O,1.1 (inactive)
4,CCNC(=O)NC(=O)/C(C#N)=N/OC,1.03 (inactive)
5,Cc1cc(C2CC2)nc(Nc2ccccc2)n1,0.966 (inactive)
6,COP(=O)(NC(C)=O)SC (centres undefined),1.14 (inactive)
7,Cc1nnc(-c2ccccc2)c(=O)n1N,1.1 (inactive)
8,Clc1ccc(C(c2ccc(Cl)cc2)C(Cl)(Cl)Cl)cc1,1.16 (inactive)
9,O=C(Nc1ccc(F)cc1F)c1cccnc1Oc1cccc(C(F)(F)F)c1,1.13 (inactive)
10,N#Cc1sc2c(=O)c3ccccc3c(=O)c=2sc1C#N,0.885 (inactive)
11,CC[C@H](C)C1O[C@]2(C=C[C@@H]1C)C[C@@H]1C[C@@H](C/C=C(\C)[C@@H](O[C@H]3C[C@H](OC)[C@@H](O[C@H]4C[C@H](OC)[C@H](NC)[C@H](C)O4)[C@H](C)O3)[C@@H](C)/C=C/C=C3\CO[C@@H]4[C@H](O)C(C)=C[C@@H](C(=O)O1)[C@]34O)O2 (some centres undefined),1.19 (inactive)
12,CNC(=O)Oc1cccc2ccccc12,1.12 (inactive)
13,COP(N)(=O)SC (centres undefined),1.06 (inactive)
14,COC(=O)NC(=S)Nc1ccccc1NC(=S)NC(=O)OC,1.14 (inactive)
15,COP(=O)(OC)OC=C(Cl)Cl,0.982 (inactive)
16,CC(C)N(C(=O)COc1nnc(C(F)(F)F)s1)c1ccc(F)cc1,1.1 (inactive)
17,CCc1cc(C)cc(CC)c1-c1c(OC(=O)C(C)(C)C)n2n(c1=O)CCOCC2,1.02 (inactive)
18,CNC(=O)ON=C(C)SC,0.936 (inactive)
